PPC-1+TRAIL kill: compounds killing PPC-1 cancer cells with TRAIL present, primary screen, TRAIL potentiator project, ATPLite luminescence, uHTS; PPC-1 cells + TRAIL, ATPLite viability luminescence; cell killing (% activity), % at 4 µM or 5 µM; 220,000 compounds, 0.41% hits; AID 1443, 2008;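 active means cell killing above 50% in the first pass at 4 µM, then a duplicate retest at 5 µM averaging 50% or more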;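 further: plate controls were cells with TRAIL plus DMSO for no effect and medium-only wells lacking cells for full effect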
TRAIL sens C8: viability loss with TRAIL in NB7+C8 cells, primary screen, TRAIL sensitizer project, cell-based, ATPlite luminescence; 360,000 compounds, 1% hits; inhibition (viability loss, TRAIL sensitization), % at 10 µM; AID 624354, 2012;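 active means compounds causing at least 50% loss of cell viability in the single-dose screen, relative to plate controls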
HIF-2a block: HIF-2a reporter inhibitors, primary screen, luminescence, 786-0 RCC cells. 786-0 RCC cells HIF-2a reporter, luciferase luminescence, overnight. inhibition, % at 18.8 µM. 360,000 compounds, 0.72% hits. AID 624352, 2012;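 active means inhibition of the luminescence signal of 40% or more relative to plate controls, in a single-dose primary screen at 18.75 µM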
KKLEB cytotox: cytotoxicity in KKLEB CF airway cells, primary screen, cytotoxicity control for CF NF-kB inhibitor project, cell-based, uHTS, fluorescence assay plates; KKLEB CF airway cells viability, ATPlite luminescence, overnight; stronger effect = lower value; cells stimulated with P. aeruginosa culture filtrate; activity change (cytotoxicity), % at 5 µM; 360,000 compounds, 0.36% hits;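 active means corrected activity change at or below -50% at 5 µM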
Peg3 prom inh: Peg3 promoter-driven luciferase inhibitors, primary screen, cell-based, HeLa, luciferase luminescence | 360,000 compounds, 1.7% hits | AID 588405, 2011 | inhibition, % at 20 µM | HeLa PEG-Prom luciferase reporter, overnight;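 active means inhibition of at least 50% at 20 µM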
CF NFkB block: inhibitors of PAF-induced NF-kB signaling, primary screen, cell-based, GFP fluorescence, uHTS; KKLEB NF-kB-GFP reporter, GFP fluorescence overnight; inhibition, % at 5 µM; 360,000 compounds, 0.86% hits;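 active means at least 50% inhibition at 5 µM, scaled per plate between neutral and stimulator controls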;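 further: PAF is a Pseudomonas aeruginosa culture filtrate used as stimulus; plate controls were PAF-stimulated DMSO wells for no effect and unstimulated DMSO wells for full effect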
Numbers without * were called inactive; nt = not tested or not shown. A selection: hits, their analogues and other compounds. The true share with any hit is near 3.1%.

SMILES | PPC-1+TRAIL kill | TRAIL sens C8 | HIF-2a block | KKLEB cytotox | Peg3 prom inh | CF NFkB block
Cc1ccc(/C(N)=N/OC(=O)c2ccc(C)cc2Cl)cc1 | 62* | 71* | -65 | -64* | -84 | -7
CCOC(=O)CSc1nc(N)c(C#N)c(-c2ccc(OCC)cc2)c1C#N | 0 | 0 | 8 | -2 | 12 | 15
Cc1c(C(=O)N2CCN(Cc3ccc4c(c3)OCO4)CC2)sc2ncnc(N3CCN(c4ccccc4F)CC3)c12 | nt | 36 | -20 | -18 | 58* | -24
C=CCn1c(SCC(=O)c2[nH]c(C)c(C(=O)OCC)c2C)nc2scc(-c3ccc(OC)cc3)c2c1=O | 19 | 33 | 19 | -37 | 54* | 32
CCC(=O)NC1=C(NC(C)c2ccccc2)C(=O)c2ccccc2C1=O (stereo not drawn) | 9 | 2 | -5 | 9 | -6 | 12
CC(=O)c1ccc(N/N=C(/C(N)=O)C2=NC(C)(C)Cc3ccccc32)cc1 | 6 | 38 | 31 | -16 | 77* | 26
Cc1ccccc1-c1nc(-c2cccnc2)no1 | 15 | 10 | -228 | 3 | -206 | 0
Cc1ccccc1/C(N)=N/OC(=O)/C=C/c1ccccc1 | 10 | 94* | -245 | 2 | -242 | -24
O=C(Nc1ccc2nc(-c3ccccn3)[nH]c2c1)C1CCCCC1 | 38 | 53* | -235 | 1 | -196 | -4
O=C(NC(c1cccnc1)c1ccc2c(c1)OCO2)C1CCN(CCOc2ccc(Cl)cc2Cl)CC1 (stereo not drawn) | nt | -10 | -19 | -3 | 10 | -4
Cc1cccc(Nc2nc(N3CCOCC3)nc(N3CCOCC3)n2)c1 | nt | 12 | 29 | -14 | 7 | 51*
CCOC(=O)c1c(N2C(=O)Nc3ccccc3N2O)sc2c1CCCC2 | -8 | -8 | 17 | 1 | 8 | -4
CCOC(=O)C1=CC[C@@H](c2ccccc2)N(S(=O)(=O)c2ccc(C)cc2)[C@H]1C#N | nt | -4 | -43 | -16 | -75 | 43
O=C(NCCN1CCOCC1)C(=O)NCC1OCCN1S(=O)(=O)c1ccccc1 (stereo not drawn) | nt | -8 | 7 | -8 | 12 | -4
COc1ccc(/C=N/Nc2cc(C)nc(-n3nc(C)cc3C)n2)c(OC)c1 | 24 | 55* | -6 | 0 | 20 | 18
CCN(CC)c1ccc(/C=N/NC(=O)CNC(=O)C2COc3ccccc3O2)c(O)c1 (stereo not drawn) | nt | -2 | -3 | -30 | 50* | 12
Cc1noc(C)c1S(=O)(=O)N(C)C[C@H]1Oc2ccc(NC(=O)NC3CCCCC3)cc2C(=O)N([C@H](C)CO)C[C@@H]1C | nt | -16 | 6 | 2 | 1 | -14
O=C(CS(=O)(=O)Cc1ccccc1)NCc1ccccc1Cl | nt | 3 | -11 | -16 | -24 | 23
CCN1CCN(c2ccc(S(=O)(=O)N3CCCCC3)cc2NC(=O)c2cccc(OC(F)F)c2)CC1 | nt | -19 | 12 | 2 | 5 | -2
CC1CCCC(NCC(O)COC(c2ccc(F)cc2)c2ccc(F)cc2)C1C (stereo not drawn) | 13 | 22 | 4 | -14 | 104* | 22
COC(=O)[C@]12CCCCC=C1N(CCc1ccc(OC)c(OC)c1)C(=O)[C@H](CC(=O)N1CCC(c3ccccc3)CC1)C2 | nt | 38 | -18 | nt | nt | nt
c1ccc(COc2ncnc3c2ncn3CCCN2CCN(Cc3cccc4ccccc34)CC2)cc1 | nt | 18 | -21 | -8 | 101* | 1
COc1cccc(CNCc2cc(OC)cc(OC)c2)c1 | nt | 5 | 9 | -10 | 5 | 14
CC(C)(C)NC(=O)/C(=C/c1ccco1)c1ccccc1 | 6 | -8 | 24 | 1 | 13 | 7
CCOc1cccc(C(=O)Nc2ccc3c(c2)OCCO3)c1 | nt | 59* | -130 | -3 | -122 | -4
SMILES | PPC-1+TRAIL kill | TRAIL sens C8 | HIF-2a block | KKLEB cytotox | Peg3 prom inh | CF NFkB block
O=C(Nc1ccccc1C(=O)Nc1nnc(C(F)(F)F)s1)c1ccccc1Cl | 28 | 34 | -4 | -61* | 48 | 56*
CC(C)CC(=O)Nc1ccc(C(=O)COC(=O)C2CCC2)cc1 | nt | 3 | -4 | 10 | -1 | -21
COc1cc(/C=C2\SC(N)=NC2=O)ccc1O | nt | 34 | 31 | -16 | 16 | 73*
CCN1/C(=C/C=C/C=C/c2sc3ccccc3[n+]2CC)Sc2ccccc21 | 10 | nt | nt | nt | nt | nt
COc1ccc(/C=C2/SC(=S)N(CCCC(=O)N3CCN(C)CC3)C2=O)cc1 | nt | 50 | 69* | 3 | 5 | 4
CCOC(=O)c1c(-c2ccccc2)oc2ccc(OC(C)C(=O)O)cc12 (stereo not drawn) | -12 | -6 | 21 | 4 | 9 | -5
CC(C)(C)Nc1c(C2CCNCC2)nc2c(OCc3ccccc3)cccn12 | nt | 1 | 11 | -12 | -3 | -10
COCOc1cc(O)c(C(=O)/C=C/c2ccccc2)c(OCOC)c1 | nt | 19 | 37 | -3 | 95* | 40
O=C(Nc1ccccc1Cl)c1sccc1-c1ccccc1 | nt | 7 | -16 | 10 | 19 | -25
COc1ccc(Nc2cccccc2=O)cc1 | 7 | 0 | -79 | 10 | -123 | 17
O=C(Oc1cccc2c(O)cccc12)c1ccco1 | nt | 9 | 15 | -8 | -19 | 8
Cc1cn(CC(=O)NCc2nc3ccccc3[nH]2)c(=O)[nH]c1=O | nt | -5 | 0 | nt | nt | nt
Cc1ccc(NC(=O)COc2ccccc2CNC(C)(C)CC(C)(C)C)cc1 | 31 | 12 | -35 | -18 | 75* | 30
c1ccc(CSc2ccc(-c3ccco3)nn2)cc1 | 26 | 59* | -233 | -15 | -248 | -11
O=C(N/N=C/c1ccc(Cl)c([N+](=O)[O-])c1)c1cc(-c2ccccc2)nc2ccccc12 | nt | 16 | -319 | -27 | 108* | 12
O=C(Nc1ccccc1-c1ccccc1)c1ccc(Cl)c([N+](=O)[O-])c1 | 94* | -5 | 25 | 0 | 94* | -10

Source: PubChem
